Results on 24 compounds are retold here after PubChem BioAssay (NCI).

This is part of a sample that, as a whole, favours compounds with a hit. Of some 83,000 tested, about 20% had one in any assay.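 Step 1: grow cells in 96-well plates. Step 2: add test compound at a single concentration. Step 3: incubate 48 h. Step 4: record percent growth.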 A number with no mark means an inactive call. Activity calls are given as the source filed them. How the source made its calls: active means growth percent below 10; inactive means the rest.

The subject of this assay is MDA-MB-468 breast. As to the kind of experiment: NCI-60 one-dose screen, 48 h (100 = growth as untreated, 0 = no growth, -100 = all killed). To be noted: 10 µM unless noted.
Take `NC(=O)CC1C=CCC1` (centres undefined): the growth is 111%.

`Cc1ccc(-c2cc(C(=O)Nc3ccc(S(=O)(=O)N4CCCCC4)cc3)[nH]n2)c(O)c1`: the growth is 38.8%.

Regarding `Cn1cc(-c2nnc(-c3cn(C)c4ncccc34)o2)c2ccccc21`, the growth was -11.4% (active).

With `O=C(Nc1ccc(F)cc1)c1cc2cc(Nc3nc(-c4ccccc4)nc4ccccc34)ccc2oc1=O`, the growth was 111%.

`COc1c(C)cnc(CSc2nc(-c3ccc(C)cc3)cn2-c2ccc(Cl)cc2)c1C`: the growth is 114%.

For `O=C1C=CC[C@H](/C=C/c2ccccc2)O1`, the growth was 10.2%.

Turning to `Clc1ccccc1-c1nc2ccccc2[nH]1`, the growth was 88.3%.

With `C1C[S+]2CC[S+]1CC2`, the growth is 101%.

On to `CC(C)=CCC[C@H](C)c1ccc(C)c2c1OCN(CCO)C2`, for which the growth is 82.5%.

Consider `COc1cc(-c2ccc(N=Nc3ccc4c(S(=O)(=O)O)ccc(N)c4c3O)c(OC)c2)ccc1N=Nc1ccc2c(S(=O)(=O)O)ccc(N)c2c1O`, for which the growth was 120%.

In the case of `O=C(Nc1ccccc1O)c1ccc(CNc2ccnc(C(F)(F)F)c2)cc1`, the growth was 90.7%.

As to `CC(C)=C(NC(=O)c1ccccc1)C(=O)O`, the growth is 88.5%.

As to `Cc1cc(C(=O)NOCCO)c(Nc2ccc(I)cc2F)n(C)c1=O`, the growth is 114%.

For `O=C1Nc2ccc(Cl)cc2/C1=C/c1ccc(OCc2ccc(F)cc2)cc1`, the growth is 97.3%.

As to `CCNC(=O)c1ccc2c(c1)nc(-c1ccc(Cl)cc1)n2-c1cc(C(C)(C)C)[nH]n1`, the growth was 32.8%.

`COc1cc(/C=C/c2cc(/C=C/c3ccc(O)c(OC)c3)n(C(=O)c3ccc(Cl)cc3)n2)ccc1O`: the growth was 1.45% (active).

In the case of `CCN(CC)CCCN1C(=O)c2c(c(C)c3c(oc4cc(OC)ccc43)c2C)C1=O`, the growth is 116%.

Take `CCCCCCC(C)CC1=C(O)c2ccccc2C(=O)C1=O` (centres undefined): the growth is 1.43% (active).

With `CN1CCN(c2ccc(C(=O)/C=C/c3ccc(Cl)c(C(F)(F)F)c3)cc2)CC1`, the growth was 18.4%.

As for `Oc1c(Cl)cc(Cl)c2ccc(Cn3cc(-c4cc(F)cc(F)c4)nn3)nc12`, the growth was 38.2%.

For `CC/C=C\C[C@H](O)C/C=C1/C(=O)C(Cl)=C[C@@H]1C/C=C\CCCC(=O)OC`, the growth is -62.1% (active).

As for `COc1cc(C(=O)NC(=S)NCc2ccncc2)cc(OC)c1OC`, the growth is 94.2%.

Take `Cc1ccccc1-c1cc(-c2ccc(Br)s2)[nH]c(=O)c1C#N`: the growth is 96.4%.

For `C=C(C)[C@@H]1CC[C@]2(C(=O)N3CCNCC3)CC[C@]3(C)[C@H](CC[C@@H]4[C@@]5(C)C/C(=C/c6ccncc6)C(=O)C(C)(C)[C@@H]5CC[C@]43C)[C@@H]12`, the growth is 95%.
